Reference: PubChem BioAssay (EPA / NIEHS)
Calls of active or inactive are those of the source. The calls were made as follows: active = hit-call score of the fitted dose curve at least 0.9, where 1 is the maximum; inactive = score below 0.9.

Columns and labels:
[1] = CCTE_Harrill_HTTr_Viability_MCF7: CCTE's 6-hour Cell Viability Assessment for the High-Throughput Transcriptomics (HTTr) Platform, in MCF-7 cells cultured in DMEM + 10% fetal bovine serum, Harrill Lab (AID 2284010)
How it was run: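 Membrane integrity was scored by high-content imaging of propidium iodide dye exclusion after a 6 h exposure across an eight-point dilution series. Data were fitted bidirectionally relative to DMSO as negative control and baseline.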

[2] = CCTE_Harrill_HTTr_Apoptosis_MCF7: CCTE's 6-hour Apoptosis Assessment for the High-Throughput Transcriptomics (HTTr) Platform, in MCF-7 cells cultured in DMEM + 10% fetal bovine serum, Harrill Lab (AID 2284011)
How it was run: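 MCF-7 cells in DMEM + 10% fetal bovine serum were exposed to chemicals for 6 hours over an eight-point dilution series. Caspase-3/7 activation was imaged by high content imaging with CellEvent Caspase 3/7 Green; bidirectional fitting used DMSO as baseline.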

Compound	outcome [1]	outcome [2]	AC50 [1]
CC(=O)OC/C=C(/C)CCC=C(C)C	inactive	inactive	–
CC(C)CO	inactive	inactive	–
N=C1C=CC(=C(c2ccc(N)cc2)c2ccc(N)cc2)C=C1	–	inactive	1060 nM (active)
CC1=CCC(C(C)C)C=C1 (centres undefined)	inactive	inactive	–
C1CCSC1	inactive	inactive	–
CC(=O)OCCc1ccccc1	inactive	inactive	–
CCOC(=O)/C=C\C(=O)OCC	inactive	inactive	–
CCCCCCC=O	inactive	inactive	–
CC(=O)CCC1=C(C)CCCC1(C)C	inactive	inactive	–
CCCCCCCO	inactive	inactive	–
N#Cc1ccc(C2CCCc3cncn32)cc1 (centres undefined)	inactive	inactive	–
Nc1ccc(C(=O)O)cc1	inactive	inactive	–
C=C(C)[C@@H]1CC=C(C)CC1	inactive	inactive	–
CCCCCCO	inactive	inactive	–
CC12CCC(CC1)C(C)(C)O2	inactive	inactive	–
CC(C)(C)NC(=O)[C@H]1CC[C@H]2[C@@H]3CC[C@H]4NC(=O)C=C[C@]4(C)[C@H]3CC[C@]12C	inactive	inactive	–
CCCCOCCOC(=O)COc1ccc(Cl)cc1Cl	inactive	inactive	–
CCC(C)C(=O)OC (centres undefined)	inactive	inactive	–
Oc1c(Cl)cc(Cl)c(Cl)c1Cl	inactive	inactive	–
Clc1cc(Cl)c(Cl)c(Cl)c1Cl	inactive	inactive	–
C=C[C@@]1(C)CC(=O)[C@]2(O)[C@@]3(C)[C@@H](O)CCC(C)(C)[C@@H]3[C@H](O)[C@H](OC(C)=O)[C@@]2(C)O1	inactive	inactive	–
COc1ccc(-c2coc3cc(O)cc(O)c3c2=O)cc1	inactive	inactive	–
